According to PubChem BioAssay AID602139 (NMMLSC, 2011):
“And” between values parts separate entries of the source, which are not always exact repeats. Equal entries are not always repeated. The list shows a part of the results. Values without a mark were called inactive. The source made the active and inactive calls. Cut-off read from the data, not from the text of the source: active = inhibition above about 32%; inactive = the rest.

What follows are compounds tested on Botulinum neurotoxin type A light chain protease (Clostridium botulinum A str. ATCC 3502) (assay: inhibition of botulinum toxin A LC protease – biochemical, flow cytometry, cherry pick 1, confirmation (AID 602139)). Conditions: multiplex microsphere protease assay, at 10 µM, stronger effect = higher value.

Row | SMILES | inhibition
1 | CN(C(=O)c1ccccn1)c1nnc(-c2ccccn2)s1 | -1.1%
2 | CC(=O)Nc1ccc(Oc2ccc3c(c2)C(=O)NC3=O)cc1 | 0.3%
3 | CCOc1nnc(C)c2c(C)n(-c3cccc(Cl)c3)nc12 | -6.5%
4 | COc1ccc(C2CC(c3cccs3)=NN2c2nc(C)c(C(C)=O)s2)cc1OC (configuration not stated) | 33.8% (active) and 32.3% (active)
5 | CC(=O)c1cccc(NC(=O)N2CCCC2C(=O)NCCc2ccccc2)c1 (configuration not stated) | 1.9%
6 | Clc1ccc(-c2ncc3ccccn23)c(Cl)c1 | 2.4%
7 | O=S(=O)(NC1CCCCC1N1CCC(O)CC1)c1ccc(Cl)cc1 (configuration not stated) | -1%
8 | COc1ccccc1CNC(=O)C1Cc2ccccc2C(=O)O1 (configuration not stated) | -0.4%
9 | Cc1ccccc1NC(=O)c1cc(S(=O)(=O)Nc2cccc(C(=O)O)c2)ccc1Cl | -1.4%
10 | CCOCC(=O)NCc1ccc2c(c1)cc(C)n2C | 1.8%
11 | COc1ccc(N(CC(=O)NCCSCc2cccc(Cl)c2)S(C)(=O)=O)cc1 | 1%
12 | Cc1c(NC(=O)c2cccnc2)c(=O)n(-c2ccccc2)n1C | 0.8%
13 | O=C(CN1CCCCCC1)Nc1c(Cl)cc(Cl)cc1Cl | 0%
14 | Brc1ccc2ncnc(NCc3cccnc3)c2c1 | -2.2%
15 | COc1cc(C(=O)NCc2ccc3c(c2)cc(C)n3C)cc(OC)c1OC | -0.1%
16 | Cc1ccc(C(=O)COc2cccc(NC(=O)c3ccco3)c2)cc1 | -0.4%
17 | Nc1ccccc1Sc1cc(Cl)nnc1Cl | -0.2%
